Test results taken from PubChem BioAssay (NCI).
This is part of a sample that, as a whole, favours compounds with a hit. Of some 83,000 tested, about 20% had one in any assay.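 The endpoint reported here, percent growth, reads 100 for growth as untreated, 0 for no net growth and -100 for all cells dead.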 Activity calls are given as the source filed them. The calls were made as follows: active = growth percent below 10; inactive = the rest.

Legend:
Experiment in all cases: NCI-60 one-dose screen, 48 h (100 = growth as untreated, 0 = no growth, -100 = all killed)
Settings in all cases: 10 µM unless noted
NCI/ADR-RES ovarian = tested on: NCI/ADR-RES ovarian
T-47D breast = tested on: T-47D breast
MDA-MB-435 melanoma = tested on: MDA-MB-435 melanoma
SW-620 colon = tested on: SW-620 colon
MCF7 breast = tested on: MCF7 breast
HCT-116 colon = tested on: HCT-116 colon
HCC-2998 colon = tested on: HCC-2998 colon
KM12 colon = tested on: KM12 colon

Measured: growth

COc1ccc(/C(C)=C(\c2ccc(OCCN3CCOCC3)cc2)c2ccc(OC(=O)Cc3ccccc3)cc2)cc1
inactive: NCI/ADR-RES ovarian 102% | T-47D breast 65.4% | MDA-MB-435 melanoma 107% | SW-620 colon 111% | MCF7 breast 71.7% | HCT-116 colon 104% | HCC-2998 colon 102% | KM12 colon 103%

COC(=O)[C@@H](C)C[C@H](Cc1ccccc1)NC(=O)c1csc([C@@H](C[C@H](C(C)C)N(C)C(=O)[C@@H](NC(=O)[C@H]2CCCN2C)C2CC2)OC(C)=O)n1
inactive: NCI/ADR-RES ovarian 12.4% | T-47D breast 40.9% | SW-620 colon 30.6% | MCF7 breast 21.7% | HCC-2998 colon 14.8%
active: MDA-MB-435 melanoma -20.6% | HCT-116 colon 1.11% | KM12 colon 1.92%

Nc1ccc2c(c1)Cc1cc(Br)ccc1-2
inactive: NCI/ADR-RES ovarian 101% | T-47D breast 102% | MDA-MB-435 melanoma 111% | SW-620 colon 108% | MCF7 breast 64.7% | HCT-116 colon 98.2% | HCC-2998 colon 99.7% | KM12 colon 105%

Nc1ccc(Cl)cc1
inactive: NCI/ADR-RES ovarian 99.5% | T-47D breast 94.6% | MDA-MB-435 melanoma 105% | SW-620 colon 103% | MCF7 breast 98.2% | HCT-116 colon 95.9% | HCC-2998 colon 106% | KM12 colon 102%

CC1=C(CCCNS(C)(=O)=O)C2=C(C)C3(CC3)[C@@](C)(O)C(=O)C2=C1
active: NCI/ADR-RES ovarian -5.49% | T-47D breast -11.2% | HCT-116 colon 1.02% | HCC-2998 colon -43.3%
inactive: MDA-MB-435 melanoma 11.7% | SW-620 colon 83.3% | MCF7 breast 20.7% | KM12 colon 62.4%

Cn1cc(C2=C(c3cn(C4CCN(Cc5ccccn5)CC4)c4ccccc34)C(=O)NC2=O)c2ccccc21
inactive: NCI/ADR-RES ovarian 84.4% | T-47D breast 54.5% | MDA-MB-435 melanoma 47.6% | SW-620 colon 47.8% | MCF7 breast 76.1% | HCT-116 colon 38.2% | HCC-2998 colon 31.4% | KM12 colon 57.2%

CC[C@H](C)[C@@H]([C@@H](CC(=O)N1CCC[C@H]1[C@H](OC)[C@@H](C)C(=O)N[C@H](C)[C@@H](O)c1ccccc1)OC)N(C)C(=O)[C@@H](NC(=O)[C@@H](NC)C(C)C)C(C)C
active: NCI/ADR-RES ovarian -2.45% | MDA-MB-435 melanoma 2.42% | HCT-116 colon 7.3% | HCC-2998 colon 9.29%
inactive: T-47D breast 87.3% | SW-620 colon 32.8% | MCF7 breast 15.3% | KM12 colon 15.3%

CC12CCC(O)CC1=CCC1C2CCC2(C)C(O)CCC12 (stereo not given)
inactive: NCI/ADR-RES ovarian 110% | T-47D breast 99.4% | MDA-MB-435 melanoma 104% | SW-620 colon 105% | MCF7 breast 116% | HCT-116 colon 104% | HCC-2998 colon 109% | KM12 colon 105%

CCCCCCCOC(C(=O)OCCN(CC)CC)(c1ccccc1)c1ccccc1
inactive: NCI/ADR-RES ovarian 97.8% | T-47D breast 86% | MDA-MB-435 melanoma 98.2% | SW-620 colon 77.3% | MCF7 breast 115% | HCT-116 colon 58% | HCC-2998 colon 88.5% | KM12 colon 78.4%

ClCCN(CCCl)c1ccc(/C=N/Nc2ncnc3nc[nH]c23)cc1
inactive: NCI/ADR-RES ovarian 98.4% | T-47D breast 59.8% | MDA-MB-435 melanoma 79.9% | SW-620 colon 77.6% | MCF7 breast 42.5% | HCT-116 colon 78.4% | HCC-2998 colon 94.6% | KM12 colon 96.6%

CCCCCCCCCCCCCC[P+](CCCCCC)(CCCCCC)CCCCCC
active: NCI/ADR-RES ovarian -10.5% | T-47D breast -14.8% | MDA-MB-435 melanoma -81% | SW-620 colon -86.3% | MCF7 breast -51.8% | HCT-116 colon -70.8% | HCC-2998 colon -24.4% | KM12 colon -100%

O=[N+]([O-])c1c(Br)sc(Br)c1[N+](=O)[O-]
active: NCI/ADR-RES ovarian -23.6% | T-47D breast -6.93% | SW-620 colon -77% | HCT-116 colon -85.2%
inactive: MDA-MB-435 melanoma 17.5% | MCF7 breast 23.3% | HCC-2998 colon 68% | KM12 colon 64.1%

CC[C@H](C)[C@H](NC(=O)[C@H]1CCCCN1C)C(=O)N(C)[C@H](C[C@@H](O)c1nc(C(=O)N[C@@H](Cc2ccccc2)C[C@H](C)C(=O)O)cs1)C(C)C
inactive: NCI/ADR-RES ovarian 109% | T-47D breast 81.5% | MDA-MB-435 melanoma 18.9% | SW-620 colon 58.6% | MCF7 breast 29.9% | HCT-116 colon 77.7% | HCC-2998 colon 99.9% | KM12 colon 72.7%

CCCCCCCC[N+](C)(CCCCCCCC)CCCCCCCC
active: NCI/ADR-RES ovarian -100% | T-47D breast -73.4% | MDA-MB-435 melanoma -90.8% | SW-620 colon -100% | MCF7 breast -100% | HCT-116 colon -100% | HCC-2998 colon -98% | KM12 colon -100%

COC(=O)CC12CC(NC(=O)c3csc([C@@H](C[C@H](C(C)C)N(C)C(=O)[C@@H](NC(=O)[C@H]4CCCCN4C)C(C)C)OC(C)=O)n3)(C1)C2
active: NCI/ADR-RES ovarian -24.1% | MDA-MB-435 melanoma -39.8% | HCT-116 colon 9.61%
inactive: T-47D breast 64.4% | SW-620 colon 29% | MCF7 breast 20.4% | HCC-2998 colon 10.5% | KM12 colon 11.1%

COC(=O)[C@@H](C)C[C@H](Cc1ccc(F)cc1)NC(=O)c1csc([C@@H](C[C@H](C(C)C)N(C)C(=O)[C@@H](NC(=O)[C@H]2CCCCN2C)C2CC2)OC(C)=O)n1
active: MDA-MB-435 melanoma -50.1% | HCT-116 colon 3.44%
inactive: NCI/ADR-RES ovarian 76.4% | T-47D breast 60.1% | SW-620 colon 27.2% | MCF7 breast 19.6% | HCC-2998 colon 28.8% | KM12 colon 14%

CN(CCCCN(C)CCOS(C)(=O)=O)CCOS(C)(=O)=O
inactive: NCI/ADR-RES ovarian 76.3% | T-47D breast 81.1% | MDA-MB-435 melanoma 101% | SW-620 colon 74.1% | MCF7 breast 71.2% | HCT-116 colon 81.4% | HCC-2998 colon 58.4% | KM12 colon 95.1%

CC(=O)O[C@H]1C(=O)[C@@]2(C)[C@H]([C@H](OC(=O)c3ccccc3)[C@]3(O)C[C@H](OC(=O)[C@H](OC(=O)OCC4COC(C)(C)O4)[C@@H](NC(=O)c4ccccc4)c4ccccc4)C(C)=C1C3(C)C)[C@]1(OC(C)=O)CO[C@@H]1C[C@@H]2O (stereo not given in full)
inactive: NCI/ADR-RES ovarian 91.4% | T-47D breast 40.7% | SW-620 colon 38.7% | MCF7 breast 18.9% | HCT-116 colon 19.2% | HCC-2998 colon 39.9% | KM12 colon 18.7%
active: MDA-MB-435 melanoma -49.6%

CC[C@H](C)[C@H](NC(=O)N[C@@H](C)c1ccccc1)C(=O)N(C)[C@H](C[C@@H](OC(C)=O)c1nc(C(=O)N[C@@H](Cc2ccccc2)C[C@H](C)C(=O)OC)cs1)C(C)C
inactive: NCI/ADR-RES ovarian 50% | T-47D breast 76.7% | SW-620 colon 16.8% | MCF7 breast 17.5% | HCC-2998 colon 23.7%
active: MDA-MB-435 melanoma -41.7% | HCT-116 colon 9.92% | KM12 colon 2.6%

CCC(C)(C)[C@H](NC(=O)[C@H]1CCCCN1C)C(=O)N(C)[C@H](C[C@@H](OC(C)=O)c1nc(C(=O)N[C@@H](Cc2ccccc2)C[C@H](C)C(=O)O)cs1)C(C)C
active: MDA-MB-435 melanoma -47.2% | HCT-116 colon -10% | KM12 colon 4.26%
inactive: NCI/ADR-RES ovarian 16.8% | T-47D breast 76.7% | SW-620 colon 26.6% | MCF7 breast 23.9% | HCC-2998 colon 22.2%

C[C@@H]1CCC2[C@@H](C)[C@H](OC(=O)CCC(=O)NCCNC(=O)Cc3cc(=O)oc4cc(N(C)C)ccc34)O[C@@H]3O[C@]4(C)CC[C@@H]1C23OO4 (stereo not given in full)
inactive: NCI/ADR-RES ovarian 16.6% | T-47D breast 41% | MDA-MB-435 melanoma 19.2% | SW-620 colon 25.3% | MCF7 breast 35.9% | HCT-116 colon 10.1% | HCC-2998 colon 50.2% | KM12 colon 22.2%

CNC(=O)Oc1ccc(C(C)(C)C)cc1OC(=O)NC
inactive: NCI/ADR-RES ovarian 104% | T-47D breast 98.9% | MDA-MB-435 melanoma 97% | SW-620 colon 94.8% | MCF7 breast 93.9% | HCT-116 colon 93% | HCC-2998 colon 103% | KM12 colon 99.8%

CC[C@H](C)[C@H](NC(=O)[C@H]1CCCCN1C)C(=O)N(C)[C@H](C[C@@H](OC(C)=O)c1nc(C(=O)NC23CC(C(=O)OC)(C2)C3)cs1)C(C)C
inactive: NCI/ADR-RES ovarian 10% | T-47D breast 64.4% | SW-620 colon 39.4% | MCF7 breast 12.1% | HCC-2998 colon 10.4%
active: MDA-MB-435 melanoma -14.1% | HCT-116 colon 5.83% | KM12 colon 0.539%

CC1=C([Te]c2ccc(O)cc2)C(=O)c2ccccc2C1=O
active: NCI/ADR-RES ovarian -2.79% | T-47D breast -67.3% | MDA-MB-435 melanoma -76.7% | SW-620 colon 3.05% | MCF7 breast -4.83% | HCT-116 colon -63.4% | HCC-2998 colon -1.49% | KM12 colon 6.03%

O=C(c1ccccc1O)c1[nH]c(Cl)c(Cl)c1-n1c(C(=O)c2ccccc2O)cc(Cl)c1Cl
active: NCI/ADR-RES ovarian -3.31% | T-47D breast -10.1% | MDA-MB-435 melanoma 3.49% | SW-620 colon 7.86% | MCF7 breast 1.43% | HCT-116 colon 0.716% | KM12 colon -19.3%
inactive: HCC-2998 colon 15.3%

O=C(O)C1C(C(=O)O)C2(Cl)C(Cl)=C(Cl)C1(Cl)C2(Cl)Cl.[Hg] (stereo not given)
inactive: NCI/ADR-RES ovarian 102% | T-47D breast 58% | MDA-MB-435 melanoma 99.7% | SW-620 colon 86.7% | MCF7 breast 52.2% | HCT-116 colon 90.4% | HCC-2998 colon 116% | KM12 colon 96.7%

COC(=O)[C@@H](C)C[C@H](Cc1ccccc1)NC(=O)c1csc([C@@H](C[C@H](C(C)C)N(C)C(=O)[C@@H](NC(=O)[C@H]2CCCCN2C)C(C)C)OC(C)=O)n1
active: NCI/ADR-RES ovarian 5.63% | MDA-MB-435 melanoma -54.7% | HCT-116 colon -21.2% | KM12 colon 4.46%
inactive: T-47D breast 54.7% | SW-620 colon 22.9% | MCF7 breast 19.6% | HCC-2998 colon 12.9%

ClCCN(CCCl)c1ccc(-n2cnc3c(Cl)ncnc32)cc1
inactive: NCI/ADR-RES ovarian 61% | T-47D breast 41.1% | MDA-MB-435 melanoma 46.9% | MCF7 breast 25.7% | HCT-116 colon 33.6% | HCC-2998 colon 82.6% | KM12 colon 46.3%
active: SW-620 colon -73.8%

Cc1ccc(S(=O)(=O)C(Cl)(Cl)Cl)cc1
inactive: NCI/ADR-RES ovarian 89.1% | T-47D breast 78.4% | MDA-MB-435 melanoma 97.1% | SW-620 colon 99.3% | MCF7 breast 98.6% | HCT-116 colon 87.3% | HCC-2998 colon 107% | KM12 colon 101%

CC1=C(CCCOC(=O)[C@H](N)CC(C)C)C2=C(C)C3(CC3)[C@@](C)(O)C(=O)C2=C1
inactive: MDA-MB-435 melanoma 69.8% | SW-620 colon 87.1% | MCF7 breast 37.8% | KM12 colon 79.8%
active: NCI/ADR-RES ovarian 3.96% | T-47D breast 5.21% | HCT-116 colon 9.3% | HCC-2998 colon 0.215%
